Structures are written as SMILES. Where “and” joins values, the source holds several entries; their conditions need not be identical. Equal values may be shown once. Inconclusive results are not listed. Some compounds were tested as several samples or in several runs, with calls that do not always agree. Calls of active or inactive are those of the source. Rule for the calls, unless noted: active = hit-call score of the fitted dose curve at least 0.9, where 1 is the maximum; inconclusive = response in the unintended direction; inactive = score below 0.9.

Read-out in experiment [1]: Thyroid Hormone Responsive (THRSP), THRSP (gene 7069)
Put plainly: LTEA_HepaRG_THRSP: Life Technologies and Expression Analysis (LTEA) Assay for Thyroid Hormone Responsive (THRSP) using HepaRG (AID 2283536; active = hit-call score of the fitted dose curve at least 0.9, where 1 is the maximum; inactive = score below 0.9). The following applies: mRNA level, 48 h; actives raise or lower the signal. The gist of the method: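 mRNA induction or loss relative to 0.5% DMSO vehicle was fitted bidirectionally across an eight-point curve whose highest exposure was 100 uM. Human HepaRG liver cells received chemicals in duplicate over 48 h before RNA extraction.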

Read-out in experiment [2]: Cellular tumor antigen p53 (Homo sapiens) (UniProt P04637)
The experiment can be described thus: LTEA_HepaRG_TP53: Life Technologies and Expression Analysis (LTEA) Assay for Tumor Protein P53 (TP53) using HepaRG (AID 2283537; active = hit-call score of the fitted dose curve at least 0.9, where 1 is the maximum; inactive = score below 0.9). The following applies: mRNA level, 48 h; actives raise or lower the signal. The procedure, abridged:
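HepaRG, 48 h exposure, top 100 uM, half-log 8-point, 0.5% DMSO vehicle, duplicates. Read: TP53 mRNA by TaqMan qRT-PCR, normalised to ACTB/GAPDH/POLR2A; bidirectional fit vs DMSO.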

Read-out in experiment [3]: UDP glucuronosyltransferase (UGT1A1), UGT1A1 (gene 54658)
The experiment can be described thus: LTEA_HepaRG_UGT1A1: Life Technologies and Expression Analysis (LTEA) Assay for UDP glucuronosyltransferase (UGT1A1) using HepaRG (AID 2283538; active = hit-call score of the fitted dose curve at least 0.9, where 1 is the maximum; inactive = score below 0.9). The following applies: mRNA level, 48 h; actives raise or lower the signal. The procedure, abridged:
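Differentiated human HepaRG cells in serum-free induction medium were exposed in duplicate for 48 h to eight half-log concentrations up to 100 uM in 0.5% DMSO. UGT1A1 mRNA was quantified by TaqMan qRT-PCR, normalized to ACTB, GAPDH and POLR2A, and fitted bidirectionally against DMSO.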

Read-out in experiment [4]: UDP glucuronosyltransferase (UGT1A6), UGT1A6 (gene 54578)
Put plainly: LTEA_HepaRG_UGT1A6: Life Technologies and Expression Analysis (LTEA) Assay for UDP glucuronosyltransferase (UGT1A6) using HepaRG (AID 2283539; active = hit-call score of the fitted dose curve at least 0.9, where 1 is the maximum; inactive = score below 0.9). The following applies: mRNA level, 48 h; actives raise or lower the signal. The gist of the method: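 Expression was quantified by TaqMan qRT-PCR on Fluidigm arrays with ACTB/GAPDH/POLR2A normalization and bidirectional fitting against 0.5% DMSO. HepaRG cells (~100,000/well) were treated in duplicate for 48 h at eight half-log concentrations up to 100 uM in serum-free induction medium.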

A short description of experiment [5]: LTEA_HepaRG_LDH_cytotoxicity: Cytotoxicity Assessment in the Life Technologies and Expression Analysis (LTEA) Assay (AID 2283563).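 For AC50: LDH activity released into spent culture medium as a marker of cell death.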 The procedure, abridged:
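LDH release into culture medium read after 48 h chemical treatment of HepaRG cells. Duplicate wells, eight-point half-log series topping at 100 uM, 0.5% DMSO vehicle and baseline.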

Experiment [6] in a line: ATG_XTT_Cytotoxicity: Cytotoxicity Assessment in the Attagene TRANS-FACTORIAL HepG2 Assay (AID 2283584). The gist of the method: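 Viability endpoint from XTT after 24 h chemical exposure of reporter-transfected human HepG2 liver cells; signal loss fitted relative to DMSO negative control.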
The nature of experiment [7]: TOX21_p53_BLA_p2_viability: Viability Assessment in the Tox21 HCT-116 p53 Agonism Beta-lactamase Assay, Phase 2 (AID 2283591).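 Note: compound exposure lasted 16 h at 37 °C; actives lower the ATP signal meaning cytotoxicity.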 The procedure, abridged:
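Cytotoxicity readout: CellTiter-Glo ATP luminescence, 30 min at room temperature, after the beta-lactamase read. Cells were HCT116 exposed 16 h at 37C to compounds pin-transferred at 217-fold dilution from DMSO stocks.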

Experiment [8] has as its target Cellular tumor antigen p53 (Homo sapiens) (UniProt P04637). Put plainly: TOX21_p53_BLA_p2_ratio: Tox21 HCT-116 p53 Agonism Beta-lactamase Assay, Ratio, Phase 2 (AID 2283592). The procedure, abridged: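 Gain-of-signal p53 agonism was scored from the beta-lactamase FRET ratio (460/530 nm, 405 nm excitation) in HCT116 cells treated 16 h at 37C, 5% CO2, with DMSO serving as negative control and baseline.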

Read-out in experiment [9]: X-box binding protein 1 (XBP1), XBP1 (gene 7494)
The experiment can be described thus: LTEA_HepaRG_XBP1: Life Technologies and Expression Analysis (LTEA) Assay for X-box binding protein 1 (XBP1) using HepaRG (AID 2283540; active = hit-call score of the fitted dose curve at least 0.9, where 1 is the maximum; inactive = score below 0.9). The following applies: mRNA level, 48 h; actives raise or lower the signal. The gist of the method: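 XBP1 transcript by qRT-PCR (housekeeping-normalized: ACTB, GAPDH, POLR2A) after 48 h chemical treatment of HepaRG cells, 8-point half-log series topping at 100 uM, vehicle 0.5% DMSO. Gain and loss of signal fitted relative to DMSO.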

Experiment [10] is described as follows: TOX21_p53_BLA_p3_viability: Viability Assessment in the Tox21 HCT-116 p53 Agonism Beta-lactamase Assay, Phase 3 (AID 2283593).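 Note: cells exposed to compound for 16 h before reading.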 The procedure, abridged:
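Cellular ATP was quantified by CellTiter-Glo luminescence, read after 30 min at room temperature. Beforehand, HCT116 cells (4000/well) received compound 5 h post-seeding, 217-fold diluted from DMSO, then incubated 16 h at 37C.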

Chain of Cellular tumor antigen p53 (Homo sapiens) (P04637 whole entry, looked up): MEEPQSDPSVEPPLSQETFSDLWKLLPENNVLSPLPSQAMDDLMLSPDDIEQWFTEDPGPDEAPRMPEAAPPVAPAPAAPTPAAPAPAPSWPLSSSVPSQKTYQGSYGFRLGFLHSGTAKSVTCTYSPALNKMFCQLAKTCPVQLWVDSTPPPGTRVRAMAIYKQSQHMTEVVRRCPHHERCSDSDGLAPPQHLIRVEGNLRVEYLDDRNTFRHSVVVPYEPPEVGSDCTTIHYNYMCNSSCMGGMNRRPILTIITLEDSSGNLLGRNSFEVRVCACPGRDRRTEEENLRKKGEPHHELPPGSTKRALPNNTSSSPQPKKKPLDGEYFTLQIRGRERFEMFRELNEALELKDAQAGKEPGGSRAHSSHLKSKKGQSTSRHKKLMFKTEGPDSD

For the compound `C1CC2OC2CC1C1CO1` (stereo not given), the result in [1], in [2], in experiment [3], in experiment [4], in experiment [5] and in [6] was inactive. In addition, the result in experiment [7] and in experiment [8] was inactive.
Take `CCC(C)c1cc([N+](=O)[O-])cc([N+](=O)[O-])c1O` (stereo not given): the AC50 was 1.98 µM (active) in [1]; 1.55 µM (active) in experiment [2]; 1.83 µM (active) in experiment [3]; 4.17 µM (active) in experiment [4]; 3.73 µM (active) in experiment [5]; 4.16 µM (active) in experiment [8]. Also, the outcome in [9], in experiment [6] and in experiment [10] was inactive.
For the compound `O=C(NC(=O)c1c(F)cccc1F)Nc1cc(Cl)c(OC(F)(F)C(F)F)c(Cl)c1`, in experiment [1], the AC50 was 9.92 µM (active). The outcome in experiment [2], in experiment [3], in experiment [4], in experiment [9], in [5] and in experiment [6] was inactive. In addition, the call in experiment [7], in [8] and in [10] was inactive.
Regarding `Clc1ccc(Cl)cc1`, the call in experiment [1], in experiment [2], in experiment [3], in [4], in experiment [9] and in [5] was inactive. Further, the call in experiment [6], in experiment [7], in [8] and in [10] was inactive.
Regarding `NS(=O)(=O)C(F)(F)C(F)(F)C(F)(F)C(F)(F)C(F)(F)C(F)(F)C(F)(F)C(F)(F)F`, the AC50 in experiment [1] was 7.4 µM (active); in experiment [2] it was 50 µM (active); in [3], 10.1 µM (active); in experiment [4], 13.3 µM (active); in experiment [9], 3.63 µM (active); in experiment [5] it was 31.4 µM (active). The AC50 in experiment [10] is 46.1 µM (active). Besides, the compound was classed as inactive in [6], in experiment [7] and in experiment [8].
In the case of `Cc1ccccc1O`, the call in experiment [1], in experiment [2], in experiment [3], in experiment [4], in experiment [5] and in [6] was inactive. The compound was called inactive in experiment [7] and in experiment [8].
For the compound `O=C(O)C(F)(F)C(F)(F)C(F)(F)C(F)(F)C(F)(F)F`, the outcome in experiment [1], in experiment [2], in experiment [3], in experiment [4], in experiment [9] and in [5] was inactive. In addition, in [8], the outcome was inactive.
With `ClC(Cl)=C(c1ccc(Cl)cc1)c1ccc(Cl)cc1`, the AC50 in experiment [1] was 77.6 µM (active); in experiment [3], 13.1 µM (active); in [7], 55.6 µM (active); in experiment [8], 87.7 µM (active); in [10], 58.4 µM (active). Also, the result in experiment [2], in experiment [4], in experiment [9], in [5], in experiment [6] and in experiment [7] was inactive. Further, the result in [8] and in [10] was inactive.
Regarding `O=S(=O)(O)C(F)(F)C(F)(F)C(F)(F)C(F)(F)F`, the compound was classed as inactive in experiment [1], in experiment [2], in experiment [3], in experiment [4], in [9] and in [5]. The compound was called inactive in [6], in experiment [7], in experiment [8] and in experiment [10].
As to `N#Cc1ccc(N(CC(N)=O)CC(F)(F)F)cc1C(F)(F)F`, the AC50 in experiment [1] was 0.103 µM (active); in [3] it was 22.6 µM (active). In addition, the result in experiment [2], in [4], in experiment [9], in experiment [5] and in experiment [7] was inactive.
Consider `Clc1ccc(C(c2ccccc2Cl)C(Cl)(Cl)Cl)cc1` (stereo not given), for which the AC50 in [1] was 55.8 µM (active); in experiment [3] it was 0.818 µM (active); in [5] it was 77.5 µM (active); in experiment [7], 32.5 µM (active) and 55.2 µM (active); in experiment [8] it was 47.2 µM (active) and 74.1 µM (active); in experiment [10] it was 26.1 µM (active) and 68.2 µM (active). Further, the compound was classed as inactive in experiment [2], in experiment [4], in experiment [9] and in experiment [6].
As to `O=S(=O)(O)C(F)(F)C(F)(F)C(F)(F)C(F)(F)C(F)(F)C(F)(F)F`, the outcome in [1], in experiment [2], in experiment [4], in [9], in experiment [5] and in experiment [6] was inactive. The outcome in [8] and in experiment [10] was inactive. Besides, the AC50 in experiment [3] is 38.6 µM (active).
For `CCOP(=S)(OCC)SCSC(C)(C)C`, the result in experiment [1], in experiment [2], in [3], in experiment [4], in [5] and in [6] was inactive. The call in [7] and in experiment [8] was inactive.
`CC(C)(c1ccccc1)c1ccc(O)cc1`: the AC50 in [1] is 78.2 µM (active); in experiment [5], 76.7 µM (active); in experiment [7] it was 80.1 µM (active); in experiment [8] it was 74 µM (active). For the same compound, the result in experiment [2], in experiment [3], in experiment [4], in experiment [6], in [7] and in experiment [8] was inactive. The call in [10] was inactive.
Turning to `C[C@]12CCC(=O)C=C1CC[C@@H]1[C@@H]2CC[C@@]2(C)[C@H]1CC[C@]2(C)O`, the AC50 in [1] was 0.81 µM (active); in [3], 10.9 µM (active); in experiment [4] it was 45.8 µM (active); in [5], 74 µM (active); in experiment [8], 50.3 µM (active). The result in experiment [2], in experiment [6], in experiment [7], in experiment [8] and in [10] was inactive.

Usually AC50 stands for the midpoint of the concentration-response curve, whichever way the signal moves.

Values taken from PubChem BioAssay (EPA / NIEHS).
